M1 PAM parental: M1 PAM counterscreen hit in parental CHO-K1 cells; activation, % at 3 µM; AID 602247; 0.02% of 360,000 active; ATP EC20, Fluo-8 calcium fluorescence; 0% at ATP EC20, 100% at ATP max;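 active = activation above the run cutoff, the mean activation of all test compounds plus 3 SD, cut at about 40% in these data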;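 also: peak over basal fluorescence ratio in a 140 s read after ATP addition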
CHO-K1 Ca antag: nonselective inhibitor or artifact in parental CHO-K1 cells; ATP-induced calcium, Fluo-8 fluorescence; inhibition, % at 3 µM; 0.6% of 360,000 active;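 active = inhibition above a per-plate cutoff, the plate's mean sample inhibition plus 3 SD, cut at about 24% in these data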
CHRM1 PAM: positive allosteric modulators of human M1 muscarinic receptor. P11229. activation, % at 3 µM. 0.088% of 360,000 active. CHO-K1 hM1, Fluo-8 calcium fluorescence, ACh EC20; 0% = ACh EC20, 100% = maximal ACh; in the data active = activation above about 19%, passing the limit was not always enough
Target sequence (P11229 whole entry, looked up): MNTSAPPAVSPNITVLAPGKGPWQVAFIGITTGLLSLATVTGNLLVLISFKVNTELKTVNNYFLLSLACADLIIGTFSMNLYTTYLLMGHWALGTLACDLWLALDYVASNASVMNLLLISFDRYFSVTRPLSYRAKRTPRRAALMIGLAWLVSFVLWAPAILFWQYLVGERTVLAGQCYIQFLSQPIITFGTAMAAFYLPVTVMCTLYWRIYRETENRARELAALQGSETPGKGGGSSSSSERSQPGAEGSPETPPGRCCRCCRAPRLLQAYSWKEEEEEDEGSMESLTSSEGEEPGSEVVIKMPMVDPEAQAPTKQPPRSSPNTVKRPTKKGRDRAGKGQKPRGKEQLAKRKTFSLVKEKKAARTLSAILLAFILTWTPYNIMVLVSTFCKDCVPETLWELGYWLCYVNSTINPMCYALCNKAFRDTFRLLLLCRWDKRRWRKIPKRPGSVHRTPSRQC
M1 antag: antagonists of human M1 muscarinic receptor | 1.3% of 360,000 active | AID 588852 | inhibition, % at 3 µM | CHO-K1 hM1, Fluo-8 calcium fluorescence, ACh EC80 antagonist;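 active = percent inhibition above its own plate's cutoff, namely the mean of that plate's compound wells plus 3 SD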;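 also: peak over basal fluorescence ratio during 140 s after agonist addition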
CHO-K1 Ca ag: counter-screen for M1 agonists: effect in parental CHO-K1 cells; Fluo-8 calcium fluorescence; scaled to maximal ATP response, vehicle zero; activation, % at 3 µM; 0.48% of 360,000 active; AID 602248; in the data active = activation above about 15%;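 also: untransfected CHO-K1 host cells lacking M1 receptor as counterscreen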
CHRM1 agonist: agonists of human M1 muscarinic receptor. AID 588814. P11229. activation, % at 3 µM. 0.33% of 360,000 active. CHO-K1 hM1, Fluo-8 calcium fluorescence, agonist mode; 0% DMSO, 100% acetylcholine EC100;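 active = activation above the run's mean compound activation plus 3 SD, cut at about 16% in these data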;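 also: peak over basal fluorescence ratio within a 140 s kinetic read after compound addition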
Of the large screens only hits and unclear results are named; the others gave an inactive call. Sampled rows, rich in hits. Any-hit rate of the full collection: about 2.3%.

CN1CCCCCC1=Nc1ccccc1C#N	M1 antag 27
Cc1ccc(/C=C/C(=O)OC(C)C(=O)NC2CCCCC2C)o1 (stereo not drawn)	none
CCN1CCN(CC(=O)N2c3ccccc3Sc3ccccc32)CC1	M1 antag 76
C=CCN1C(=O)/C(=C/c2ccc(O)c(OC)c2)S/C1=N/c1nccs1	CHO-K1 Ca antag 24, CHO-K1 Ca ag 17
COc1ccc(S(=O)(=O)NCCc2ccccc2)cc1	M1 antag 29
OCCN(CC#CC(O)(c1ccccc1)c1cccc(F)c1)CCO (stereo not drawn)	none
CCN1CCN(CCCNC(=O)C2CCN(c3nnc(-n4cccc4)s3)CC2)CC1	none
O=C(CCc1nc2ccccc2c(=O)[nH]1)OCc1ccc(Cl)cc1Cl	none
Cc1ccc(-c2nnn(CC(=O)N(CC(=O)NC3CCCCC3)c3cccc(F)c3)n2)o1	CHO-K1 Ca ag 20
CCOC(=O)c1[nH]c(C)c(/C(O)=C2\C(=O)C(=O)N(CCCN3CCOCC3)C2c2cccnc2)c1C (stereo not drawn)	CHO-K1 Ca ag 19.4
CCc1nc2cccnc2n1-c1ccc(CC(=O)NCCOC)cc1	none
COc1ccc(S(=O)(=O)Nc2ccc(S(=O)(=O)Nc3nccs3)cc2)cc1	none
COc1ccc(C(=O)CSc2nnc(-c3cccs3)n2-c2ccccc2)cc1	none
O=C(OCCc1cc2ccccc2c(=O)o1)c1cccc(Br)c1	none
CCc1ccc(Nc2n[n+](-c3ccccc3)c(-c3ccc(N(CC)CC)cc3)s2)cc1	M1 antag 38.8
CCCCCC[n+]1c(-c2ccc(Cl)cc2Cl)csc1Nc1ccccc1	none
Cc1cc(C)nc(NNC(=O)c2ccccc2O)n1	none
O=[N+]([O-])c1cccnc1SCc1ccccc1	none
COCCCNc1nc2ccccc2nc1NS(=O)(=O)c1cccc(C)c1	none
COC(=O)c1[nH]c2ccccc2c1NC(=O)CNC1CCCCC1	M1 antag 38
COCCN(Cc1ccccc1)C(=O)c1cc(-c2ccc(OC)c(OC)c2)nc2ccccc12	none
CCc1nc2c(OCCn3cccc3)cccn2c1N(C)C(=O)C1CC1	none
COCC1CCN(C(=O)c2cc(COc3cccc4cnccc34)on2)CC1	none
O=S(=O)(c1ccccc1Br)N(Cc1ccccc1)CC(O)COCc1ccccc1 (stereo not drawn)	none
O=C(O)c1ccc2nc(-c3ccccc3)sc2c1	CHO-K1 Ca antag 29
OCCNCc1ccc(-c2ccccc2)cc1	none
Cc1cc(C)c2nc(N3CCC(C(=O)NCCCN4CC(C)CC(C)C4)CC3)sc2c1 (stereo not drawn)	M1 antag 82
O=C1CCCC/C1=C/Nc1ccc2c(c1)OCO2	CHO-K1 Ca antag 28.8
OC(CN1CCN(c2cccc(C(F)(F)F)c2)CC1)c1c[nH]c2ccccc12 (stereo not drawn)	CHO-K1 Ca antag 30
Cc1cscc(C)c1=S	none
COc1cccc(CN2CCCC(C(=O)Nc3ccc(-c4cscn4)cc3)C2)c1 (stereo not drawn)	M1 antag 34.6
O=C1CCCN1CCCNc1nc(NCc2ccccc2)nc2ccsc12	CHO-K1 Ca antag 84, M1 antag 101, CHO-K1 Ca ag 86, CHRM1 agonist 92
CCOC(=O)c1c(C)[nH]c(C(=O)COC(=O)COc2ccc(OC)cc2)c1C	CHO-K1 Ca ag 16
Cc1cc(-n2c(C)cc(C(=O)CSc3ncnc4ccccc34)c2C)no1	M1 antag 28
CCN1C[C@@H]2[C@@H]3C(=O)N(C)C(=O)[C@@H]3[C@](Cc3ccccc3)(C(=O)OC)N2C1=NCc1ccccc1	none
CCOC(=O)N1CCN(Cc2nc3cc(NC(=O)c4cccs4)ccc3n2C)CC1	M1 antag 25.8
NC(=O)C(CCCCN1CCCCC1)(c1ccccc1)c1ccccc1	M1 antag 83
COc1cccc(-c2ccc(NC(=O)C3CCCN(Cc4cnc(C)n4C)C3)cc2)c1 (stereo not drawn)	none
CCCN1CCN(C(=O)CCS(=O)(=O)c2cc3c(cc2Cl)NC(=O)CO3)CC1	CHO-K1 Ca antag 26
CCCOc1ccc(C(=O)NNC(=S)NC(=O)c2ccco2)cc1	CHO-K1 Ca ag 60.1, CHRM1 agonist 67.3
COc1ccc(-c2cc(C(F)(F)F)nc(SCC(=O)Nc3cc(C)on3)n2)cc1OC	CHO-K1 Ca antag 25
CN1CCN(C(CNC(=O)C(=O)NC2CCCC2)c2ccc(F)cc2)CC1 (stereo not drawn)	CHO-K1 Ca antag 52.5
O=c1[nH]c2ccccc2nc1/C=C(\O)c1cccs1	CHO-K1 Ca ag 15.2, CHRM1 agonist 18.0
COC(=O)c1ccc(NC(=O)c2ccc3nccnc3c2)cc1	none
c1ccc(OCc2ccc(CCCN3CCOCC3)cc2)cc1	M1 antag 36.9
CSc1nnc(C)c(=O)n1COC(=O)c1ccccc1	none
CC1(C)Cc2c(sc(NC(=O)Cc3ccccc3)c2C#N)CO1	none
Cc1ccccc1-n1c(=O)cc(N2CCc3ccccc3C2)[nH]c1=O	CHO-K1 Ca ag 18
COc1ccc(-c2cc3c(=O)n(CC(=O)NCc4ccccc4F)ncn3n2)cc1	CHO-K1 Ca antag 26
O=S(=O)(Nc1ccc(Nc2ccccc2)cc1)c1ccc(F)cc1	CHO-K1 Ca antag 24.4
O=c1oc2ccccc2c(Nc2ccccc2O)c1[N+](=O)[O-]	none
COc1ccccc1CNC(=O)COC(=O)c1n[nH]c2ccccc12	none
Cc1cccc(OC2(c3ccccc3)OC(=O)c3ccccc32)c1C (stereo not drawn)	M1 antag 36
O=S(=O)(c1ccc(F)cc1)N1CCC(N2CCCC2)CC1	CHO-K1 Ca antag 40
O=C(c1ccoc1)N1CCCC(Nc2ccc(F)c(F)c2)C1 (stereo not drawn)	none
C[C@H]1CN([C@@H](C)CO)C(=O)CCCn2cc(nn2)CO[C@@H]1CN(C)C(=O)NC1CCCCC1	none
COc1ccc(CNS(=O)(=O)c2c(C(=O)N3CCCCCC3)c(C)n(C)c2C)cc1	CHO-K1 Ca antag 26
COc1ccc(NC(=O)C2Cc3c(-c4cccc(C(N)=O)c4)ccnc3O2)cn1 (stereo not drawn)	none
CNc1ncc(Cc2ccccc2)s1	CHO-K1 Ca antag 24
COCCNC(=O)C1(C)CCCN(Cc2csc(-c3ccc(Cl)cc3)n2)C1 (stereo not drawn)	none

Screening results: PubChem, The Scripps Research Institute Molecular Screening Center
